Test results: PubChem BioAssay AID651780 (The Scripps Research Institute Molecular Screening Center, 2012)
In all, about 2,400 compounds went through this assay and about 1,800 (75%) were called active. So high a share suggests a set chosen from earlier hits. Not all results are given here. A number with no mark means an inactive call. No stated cut-off is given here; in the data, active means inhibition above about 22%; inactive means the rest.

test: calcium response inhibition in counter-screen line – cell-based, fluorescence, counter-screen for hTAAR1 antagonist project (AID 651780); settings: counterscreen cell line, antagonist mode, at 3 µM, stronger effect = higher value;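 further: CHO-Ga16 host cells stimulated with ATP at an EC80 level; 0% = agonist EC80 plus vehicle and 100% = vehicle without agonist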

Which inhibition does the source give for `O=C(NCCN1CCOCC1)c1ccccc1N1C(=O)[C@@H]2Cc3c([nH]c4ccccc34)C(c3cccc(Cl)c3)N2C1=O` (stereo not given in full) here?
Its inhibition is 26.3% (active).

With `Cc1onc(-c2c(F)cccc2Cl)c1C(=O)Nc1cccc(S(=O)(=O)N2CCCCC2)c1` as the compound, how does the inhibition read?
The inhibition was 19.7%.

Which inhibition does the source give for `CC(C)N(Cc1ccccc1)C(=O)COC(=O)c1ccccc1SCC(=O)N1CCCC1` here?
The inhibition was 30.8% (active).

Which inhibition does the source give for `CSC(=S)N/N=C/c1c[nH]c2ccccc12` here?
The inhibition was 19.5%.

With `C[C@@H]1CN([C@@H](C)CO)S(=O)(=O)c2ccc(C#Cc3cccc(F)c3)cc2O[C@H]1CN(C)S(=O)(=O)c1cn(C)cn1` as the compound, how does the inhibition read?
The inhibition was 38.3% (active).

Which inhibition does the source give for `Cc1nc(N2CCN(c3ccccn3)CC2)c2c(C)c(C(=O)Nc3ccc(F)cc3)sc2n1` here?
Its inhibition is 36.4% (active).

For `Cc1cc(C(C)(C)C)oc1C(=O)N(CC(=O)NC1CCCC1)Cc1ccc(Cl)cc1`, which inhibition is on record?
Its inhibition is 36% (active).

For `COc1ccc(/C=C/C(=O)Nc2ccc(C34CC5CC(CC(O)(C5)C3)C4)cc2)cc1OC`, which inhibition is on record?
The inhibition was 37% (active).

With `O=C(COC(=O)c1ccccc1SCC(=O)N1CCCC1)Nc1ccccc1OC(F)F` as the compound, how does the inhibition read?
Its inhibition is 27.2% (active).

Which inhibition does the source give for `Cc1cccc(NC(=O)c2nc[nH]c2C(=O)NCC(=O)OCc2ccccc2)c1` here?
Its inhibition is 26% (active).

With `CC(=O)OCCN(CCCn1c(-c2ccncc2)nc2ccccc21)c1nc(-c2ccc(C)cc2)cs1` as the compound, how does the inhibition read?
Its inhibition is 24.1% (active).

With `COC(=O)c1sccc1NC(=O)c1cc(OC)c(OC)c(OC)c1` as the compound, how does the inhibition read?
Its inhibition is 21.3%.

With `COc1ccc(-c2nn(-c3ccccc3)cc2C(=O)Nc2nccs2)cc1OC` as the compound, how does the inhibition read?
The inhibition was 24.8% (active).

Which inhibition does the source give for `COc1ccc(CN(C)C(=O)c2cc(-c3ccc(C)cc3C)nc3ccccc23)c(OC)c1OC` here?
Its inhibition is 28% (active).

For `Cc1ccc(NC(=O)c2ccc(CSc3ncnc4nc[nH]c34)cc2)c(C)c1`, which inhibition is on record?
The inhibition was 17.2%.

With `O=C(COC(=O)c1c2c(nc3ccccc13)CCCC2)c1ccc(Br)s1` as the compound, how does the inhibition read?
Its inhibition is 20.1%.

Which inhibition does the source give for `C=CCc1cc(S(=O)(=O)c2ccc(O)c(CC=C)c2)ccc1O` here?
Its inhibition is 18.2%.

With `COc1cc2ccccc2cc1C(=O)Nc1ccc(NC(=O)c2cccs2)cc1` as the compound, how does the inhibition read?
Its inhibition is 27.7% (active).

Which inhibition does the source give for `COc1ccc(NC(=O)c2cc(-c3ccc(C)o3)nc3ccccc23)cc1` here?
The inhibition was 36.1% (active).

For `Cc1cc(Br)ccc1NC(=O)c1cnc(N2CCN(c3ccccn3)CC2)c2ccccc12`, which inhibition is on record?
Its inhibition is 38.4% (active).

Which inhibition does the source give for `CSc1ncnc2c1ncn2CC(=O)C1CCC2C3CCC4=CC(=O)CCC4(C)C3CCC12C` (stereo not given) here?
Its inhibition is 49.7% (active).

Which inhibition does the source give for `O=C(Nc1ccccc1-c1nnn(CC(=O)N2CCN(c3ccccc3)CC2)n1)c1cccs1` here?
Its inhibition is 36.9% (active).

With `Nc1nonc1-n1nnc(C(=O)N/N=C/c2c[nH]c3ccccc23)c1-c1ccccc1` as the compound, how does the inhibition read?
Its inhibition is 29.3% (active).

With `Fc1ccc(/C=N/Nc2nc(-c3cccnc3)nc3ccccc23)cc1` as the compound, how does the inhibition read?
The inhibition was 25.1% (active).

With `CCC(=O)Oc1cccc(C(=O)Nc2ccc(-c3nnc(-c4ccco4)o3)cc2)c1` as the compound, how does the inhibition read?
Its inhibition is 26.1% (active).

For `CSCCC(NC(=O)COc1ccccc1)C(=O)OCCOc1ccc(Br)cc1` (stereo not given), which inhibition is on record?
The inhibition was 21.9% (active).

With `CCc1ccc2c(c1)NC(=O)C2(C)Cc1ccc(OC(F)(F)F)cc1` (stereo not given) as the compound, how does the inhibition read?
Its inhibition is 4.79%.

Which inhibition does the source give for `CC(=O)c1ccccc1OCc1ccc(C(=O)c2ccccc2)cc1` here?
The inhibition was 27% (active).

Which inhibition does the source give for `CC(=O)n1cc([C@H]2C=C(C(=O)N3CCOCC3)O[C@@H](OCc3ccc(CO)cc3)C2)c2ccccc21` here?
The inhibition was 24.4% (active).

Which inhibition does the source give for `COc1cc(SC#N)ccc1N=Cc1c(C)[nH]n(-c2ccc(C)cc2)c1=O` here?
Its inhibition is 87.2% (active).

For `Cc1ccc(SCc2c(C(=O)N/N=C/c3cccnc3)nnn2-c2nonc2N)cc1`, which inhibition is on record?
Its inhibition is 38.4% (active).

Which inhibition does the source give for `COC(=O)C1=C(C)N(Cc2ccc(F)cc2)C(=S)NC1c1cccc(Cl)c1` (stereo not given) here?
Its inhibition is 23.3% (active).

With `CSCCC(NC(=O)COc1ccccc1)C(=O)OCC(=O)c1cc2ccccc2o1` (stereo not given) as the compound, how does the inhibition read?
The inhibition was 24.2% (active).

For `O=c1[nH]c(CSc2ncc(-c3ccc(F)cc3)n2Cc2ccco2)nc2ccccc12`, which inhibition is on record?
The inhibition was 29.8% (active).

For `CCN1CCc2c(C#N)c(NCc3ccccc3)nc(NCCO)c2C1`, which inhibition is on record?
The inhibition was 5.04%.
